Here are results for 27 molecules from PubChem BioAssay (NCATS).

Inconclusive results are not listed. Entries that show only a call come without a potency. The source made the active and inactive calls. Calls come from the whole dose curve.
Potency is the fitted concentration of half-maximal effect.

This test in a line: Natriuretic polypeptide receptor (hNpr1) antagonism - Pilot counterscreen GloSensor control cell line (AID 1347045). The note with it: HEK293 cGMP GloSensor cells, SNP-stimulated luminescence, 20 min; series mostly up to 38.3 µM. In a few lines: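 Cells were first seeded and incubated overnight at 37C, then loaded with 2% GloSensor substrate for 2 h. Compounds were added for 30 min at room temperature, followed by a baseline read, 50 uM SNP and a final read after 20 min.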
(In general: The purpose of a counterscreen is to sort out artefacts and off-target activity.)
In the case of `O=c1c(O)c(-c2cc(O)c(O)c(O)c2)oc2cc(O)cc(O)c12`, the Potency result is “inactive”.

In the case of `Nc1ccn([C@@H]2O[C@H](CO)[C@@H](O)C2O)c(=O)n1` (some centres not stated), the Potency entry was “inactive”.

`CNC[C@H](O)c1ccc(O)c(O)c1`: the Potency entry is “inactive”.

`OC(CN1CCN(c2cccc(Cl)c2)CC1)C(c1ccccc1)c1ccccc1` (configuration not stated): the Potency result was “inactive”.

As for `O=C1NC(=O)C(c2ccccc2[N+](=O)[O-])=C1Nc1ccc(O)c(Cl)c1`, the Potency result is “inactive”.

As to `COc1cc2nc(N3CCN(C(=O)C4CCCO4)CC3)nc(N)c2cc1OC` (configuration not stated), the Potency result was “inactive”.

For `CN(C)CCCC1(c2ccc(F)cc2)OCc2cc(C#N)ccc21` (configuration not stated), the Potency result is “inactive”.

Regarding `O=c1c(O)c(-c2ccc(O)cc2O)oc2cc(O)cc(O)c12`, the Potency entry was “inactive”.

In the case of `COc1cc2c(cc1OC)C1CC(=O)C(CC(C)C)CN1CC2` (configuration not stated), the Potency entry was “inactive”.

For the molecule `CC(C)c1ccc2c(c1)c(SC(C)(C)C)c(CC(C)(C)C(=O)O)n2Cc1ccc(Cl)cc1`, the Potency was 13.1 µM (active).

In the case of `NCCCCNCCCN`, the Potency entry was “inactive”.

Consider `NC(=NCc1ccccc1)NC(=O)c1nc(Cl)c(N)nc1N`, for which the Potency entry was “inactive”.

For the molecule `CC1(C)C(=O)N(CCN2CCC(C(=O)c3ccc(F)cc3)CC2)c2ccccc21`, the Potency result was “inactive”.

On to `O=C1c2c(O)cc(O)cc2OC(c2ccc(O)c(O)c2)C1O` (configuration not stated), for which the Potency entry was “inactive”.

For the molecule `Cc1c(OCC(F)(F)F)ccnc1CS(=O)c1nc2ccccc2[nH]1` (configuration not stated), the Potency result was “inactive”.

With `O=c1cc(N2CCOCC2)oc2c(-c3ccccc3)cccc12`, the Potency entry is “inactive”.

Consider `CC1(C)NC(=O)N(c2ccc([N+](=O)[O-])c(C(F)(F)F)c2)C1=O`, for which the Potency result is “inactive”.

Take `CC(=O)O[C@H]1C(=O)[C@@]2(C)C([C@H](OC(=O)c3ccccc3)[C@]3(O)C[C@H](OC(=O)[C@H](O)[C@@H](NC(=O)c4ccccc4)c4ccccc4)C(C)=C1C3(C)C)[C@]1(OC(C)=O)CO[C@@H]1C[C@@H]2O` (some centres not stated): the Potency entry is “inactive”.

For `Oc1ccc(-c2nc(-c3ccc(F)cc3)c(-c3ccncc3)[nH]2)cc1`, the Potency entry was “inactive”.

On to `O=C1c2ccccc2-c2n[nH]c3cccc1c23`, for which the Potency entry is “inactive”.

Turning to `O=C(c1ccccc1)c1ccc2n1CCC2C(=O)O` (configuration not stated), the Potency entry was “inactive”.

Regarding `COc1ccccc1N1CCN(CCN(C(=O)C2CCCCC2)c2ccccn2)CC1`, the Potency result was “inactive”.

Regarding `COc1ccc2cc([C@H](C)C(=O)O)ccc2c1`, the Potency entry is “inactive”.

Turning to `Nc1nc(OCc2ccccc2)c2[nH]cnc2n1`, the Potency result was “inactive”.

For `CCN(CC)C(=S)SSC(=S)N(CC)CC`, the Potency is 3.29 µM (active).

In the case of `O=c1ccc2ccc(O)c(O)c2o1`, the Potency result is “inactive”.

For the molecule `CCOC(=O)C(C)Oc1cccc2c(=O)n(CC(=O)Nc3ccc4c(c3)OCCO4)ccc12` (configuration not stated), the Potency entry is “inactive”.
